# The supplement of paper PMC4022240
# ± gives the standard deviation.
# T1: HaloTag-ATRX ADD domain (163-292)
# T1 chain: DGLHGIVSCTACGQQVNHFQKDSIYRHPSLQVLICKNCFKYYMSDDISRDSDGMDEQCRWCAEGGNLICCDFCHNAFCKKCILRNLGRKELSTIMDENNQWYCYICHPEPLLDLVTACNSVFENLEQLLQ
# Tests used:
# Test in all cases: peptide microarray binding signal (635 nm), min-max normalized on array (fraction of array maximum); higher = stronger binding
# Conditions in all cases: peptide region: Unmod H1 variant
# [1] = target: T1, HaloTag-ATRX ADD domain (163-292)
# In short: (§1)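 Two probe formats were used for 1 h at 4°C: biotin-labelled HaloTag reader fusions (10 nM to 1 μM) with streptavidin-Alexa Fluor 647, and rabbit histone antibodies (1:10,000 to 1:2,000) with anti-rabbit Alexa 647. Both were applied to nitrocellulose arrays of histone 13-mer peptide–cellulose conjugates printed in triplicate with a Cy3 tracer and blocked overnight at 4°C. Signal was read at 635 nm and misprints at 532 nm on an Axon GenePix 4000B. Binding signal is expressed as the triplicate-spot mean intensity, min-max scaled for each library.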
# [2] = target: HaloTag-ING2 PHD (mouse Ing2 200-280)
# In short: as §1
# [3] = target: anti-H3K4me3 antibody ab8580
# In short: as §1
# [4] = target: anti-H3K9me3 antibody ab8898
# In short: as §1
# [5] = binder concentration: 1:2,000 dilution
# [6] = binder concentration: 1:10,000 dilution
Binder,peptide microarray binding signal ([1]; binder concentration: 50 nM),peptide microarray binding signal ([1]; binder concentration: 500 nM),peptide microarray binding signal ([2]; binder concentration: 10 nM),peptide microarray binding signal ([2]; binder concentration: 100 nM),"peptide microarray binding signal [3, 5]","peptide microarray binding signal [3, 6]","peptide microarray binding signal [4, 5]","peptide microarray binding signal [4, 6]"
IVQAASSSKERGG [Unmod H1 variant I V Q A A S S S K E R G G],0.0196 ± 0.0029,0.0152 ± 0.00061,0.0112 ± 0.00078,0.0197 ± 0.0013,0.00279 ± 6.5e-05,0.00708 ± 0.00071,0.00216 ± 0.00024,0.00306 ± 0.00012
LKKALAAAGYDVE [Unmod H1 variant L K K A L A A A G Y D V E],0.0162 ± 0.00021,0.0149 ± 0.00063,0.00322 ± 3.5e-05,0.004606 ± 3.8e-05,0.000982 ± 5.9e-05,0.001655 ± 1.6e-05,0.000861 ± 5.4e-05,0.001211 ± 1.2e-05
GTGASGSFKLNKK [Unmod H1 variant G T G A S G S F K L N K K],0.01633 ± 0.00015,0.00986 ± 0.0013,0.00251 ± 5.1e-05,0.00539 ± 0.00089,0.000547 ± 1.9e-05,0.00114 ± 3e-05,0.0003926 ± 3.9e-06,0.00121 ± 3.2e-05
AGKKAKKPAKAAA [Unmod H1 variant A G K K A K K P A K A A A],0.0147 ± 0.00057,0.0114 ± 0.0028,0.00507 ± 0.00099,0.00539 ± 0.00095,0.000585 ± 4.5e-05,0.000856 ± 8.9e-06,0.000181,0.000692 ± 7.3e-06
YDVEKNNSRIKLG [Unmod H1 variant Y D V E K N N S R I K L G],0.0163 ± 0.00037,0.0175 ± 0.00085,0.00841 ± 0.00067,0.0132 ± 0.00014,0.000944 ± 1.6e-05,0.00114 ± 3e-05,0.000453 ± 1.5e-05,0.00075 ± 1.6e-05
PAGPSVSELIVQA [Unmod H1 variant P A G P S V S E L I V Q A],0.0127 ± 0.00021,0.00367 ± 0.00014,0.00203 ± 3.6e-05,0.00177 ± 3.1e-05,0.00111 ± 0.00011,0.00097 ± 2.6e-05,0.000438 ± 1.7e-05,0.00075 ± 7.9e-06
ERGGVSLAALKKA [Unmod H1 variant E R G G V S L A A L K K A],0.0175 ± 0.00043,0.0165 ± 0.00037,0.0122 ± 0.00043,0.0252 ± 0.0017,0.00283 ± 4.9e-05,0.00496 ± 0.00014,0.00225 ± 8.6e-05,0.00283 ± 4.9e-05
SKGTLVQTKGTGA [Unmod H1 variant S K G T L V Q T K G T G A],0.0193 ± 0.0038,0.0147 ± 0.00052,0.003939 ± 2.1e-05,0.0162 ± 0.0012,0.000812 ± 6.2e-05,0.0012 ± 2.4e-05,0.000211 ± 2.2e-06,0.00075 ± 7.9e-06
IKLGIKSLVSKGT [Unmod H1 variant I K L G I K S L V S K G T],0.0221 ± 0.0027,0.0236 ± 0.00098,0.00656 ± 0.00055,0.0191 ± 0.0018,0.00147 ± 3.9e-05,0.00262,0.00109 ± 2.9e-05,0.001441 ± 1.4e-05
ASAAPEKPLAGKK [Unmod H1 variant A S A A P E K P L A G K K],0.0171 ± 0.0014,0.0163 ± 0.00078,0.00603 ± 0.00016,0.0206 ± 0.0028,0.00151 ± 4.1e-05,0.00262 ± 0.00011,0.000891 ± 5.9e-05,0.00115 ± 2e-05
